Sampled rows, rich in hits. Any-hit rate of the full collection: about 2%.
S1P2 agonist: S1P2 receptor agonists, primary screen, cell-based; Sphingosine 1-phosphate receptor 2 (Homo sapiens), O95136; S1P2-expressing cell line, agonist reporter read-out; activation, % at 4.5 µM; 0.46% of 97,000 active; in the data active means activation above about 16%;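 further: 0% = vehicle low control and 100% = maximal reference agonist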
GALR2 agonist: GALR2 receptor agonists, primary screen, cell-based; AID 803, 2007; Galanin receptor type 2 (Homo sapiens), O43603; GALR2-expressing cells, agonist activation read-out; activation, % (test concentration not listed); 0.48% of 140,000 active; in the data active means activation above about 5%, passing the limit was not always enough;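 further: 0% = vehicle buffer wells and 100% = reference agonist at full effect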
Target sequence (O43603 whole entry, looked up): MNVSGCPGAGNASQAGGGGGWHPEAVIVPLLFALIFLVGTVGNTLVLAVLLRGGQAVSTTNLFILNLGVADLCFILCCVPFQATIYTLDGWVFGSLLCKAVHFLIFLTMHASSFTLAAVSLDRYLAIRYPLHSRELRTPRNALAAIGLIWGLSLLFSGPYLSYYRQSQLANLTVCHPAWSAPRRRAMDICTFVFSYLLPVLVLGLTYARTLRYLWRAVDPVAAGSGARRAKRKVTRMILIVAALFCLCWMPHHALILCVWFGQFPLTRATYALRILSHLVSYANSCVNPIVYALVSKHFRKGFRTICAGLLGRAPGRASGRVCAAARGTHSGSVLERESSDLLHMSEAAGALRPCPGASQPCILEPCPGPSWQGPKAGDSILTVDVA
S1P2 antag: human S1P2 receptor antagonists, primary screen, cell-based. cell-based S1P2 antagonist assay, inhibition at 5 uM. inhibition, % at 5 µM. 0.21% of 97,000 active; in the data active means inhibition above about 45%;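 further: CRE beta-lactamase reporter cells expressing human S1P2 stimulated with S1P; 0% = agonist at EC80 alone and 100% = agonist plus reference antagonist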
GALR2 antag: GALR2 antagonists in receptor-expressing cells, primary screen | antagonist mode | inhibition, % at 4 µM | 0.39% of 140,000 active | AID 828, 2007; in the data active means inhibition above about 27%;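 further: cells stimulated with galanin 1-16 at roughly its EC80; 0% = agonist challenge control and 100% = basal control without agonist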
PLAP activator: PLAP enzyme activators, biochemical, luminescence, HTS. purified PLAP enzyme, luminescent substrate read-out; active compounds read high. 1.2% of 96,000 active. AID 696, 2007. Alkaline phosphatase, placental type (Homo sapiens), P05187. activation fold at 20 µM; in the data active means activation fold above about 2
* marks the source's active call; other numbers are inactive results; x = no result given.

SMILES | S1P2 agonist | GALR2 agonist | S1P2 antag | GALR2 antag | PLAP activator
COCCN1C=C(C(=O)OC)C(c2ccc(OC)c(OC)c2)C(C(=O)OC)=C1 | 4 | 0 | 20 | -16 | 1.4
CN(C)CCCOC(=O)COc1ccc(C(C)(C)C)cc1 | x | -1 | x | -4 | x
CCn1c(SCC(=O)Nc2ccc3c(c2)oc2ccccc23)nnc1-c1ccc(N)cc1 | 0 | 1 | 28 | -3 | 1.5
N#Cc1c(N)n(C2CCCCC2)c2nc3ccccc3nc12 | 22* | 17* | -45 | -10 | 1
COc1ccc(OC)c(S(=O)(=O)N2CCC(C(=O)Nc3cccc(C)c3)CC2)c1 | -5 | -2 | 12 | 7 | 2.2*
CCN(CC)c1ncn(Cc2c(Cl)cccc2Cl)c2ncnc1-2 | 18* | -1 | -34 | -7 | 0.9
CCc1c(C)nc2cc(-c3ccc(OC)c(OC)c3)nn2c1NCC1CC1 | 7 | -2 | -13 | 10 | 2*
Cc1ccc(SCc2[nH]nc3c2C2(C(=O)Nc4ccc(F)cc42)C(C#N)=C(N)O3)cc1 (configuration not stated) | -8 | -4 | -5 | -2 | 2*
COCCn1c(C)cc(C(=O)CSc2nc(C)nc3sc4c(c23)CCC4)c1C | -2 | -2 | -19 | 4 | x
CCN(CC)S(=O)(=O)c1ccc(C(=O)OCn2nnc3ccccc3c2=O)cc1 | -7 | -1 | 13 | -7 | 1
CCCCCn1c(CN2CCN(c3cccc(Cl)c3)CC2)nc2c1c(=O)n(C)c(=O)n2C | -2 | 0 | 7 | -14 | 1.4
CCOC(=O)c1cc2c(=O)n3ccccc3nc2n(CCCOC)c1=NC(C)=O | 35* | 13* | -56 | -14 | 1.1
Cc1cc(C)n2cc(CSc3nnnn3-c3ccc(Cl)cc3)nc2n1 | 106* | -1 | -5 | 6 | 1.4
N#CCCCSc1nnnn1-c1cccc(Cl)c1 | -2 | -4 | -9 | -7 | 0.8
CC1=NN(C(=O)c2ccc(Cn3nc(C)cc3C)o2)C(O)(C(F)(F)F)C1 (configuration not stated) | -5 | -2 | 12 | 10 | 2.2*
COC(=O)c1ccc(N=NNc2cccc(Br)c2)cc1 | x | -1 | x | 23 | x
CNc1c([N+](=O)[O-])ncn1C | -2 | -4 | -5 | 2 | 0.7
N#CCSc1nnc(-c2ccccc2)c(-c2ccccc2)n1 | 16* | -2 | -19 | -8 | 0.9
CCOC(=O)c1c(-c2ccccc2)oc2cc(CN(C)C)c(O)c(CN(C)C)c12 | -7 | -2 | 6 | 15 | x
COc1cccc(NC(=O)c2cn(C)c(=O)c3cc(OC)c(OC)cc23)c1 | 28* | -2 | -29 | -1 | 1.3
CCCn1c(SCC(=O)c2cc(OC)ccc2OC)nnc1C(C)C | -5 | -2 | -9 | 22 | 1.4
CCOc1ccc(C2=Nn3c(nnc3-c3ccco3)SC2)cc1 | -3 | -2 | -23 | 3 | 0.8
COc1ccc(OC)c(Nc2nc(-c3sc(C)nc3C)cs2)c1 | 0 | 1 | 2 | 0 | 2.1*
Cc1cc(N2CCN(c3nc4ccccc4s3)CC2)n2ncnc2n1 | 2 | -1 | 51* | 19 | 1.4
O=C1c2cccc3c(O)ccc(c23)C(=O)N1Cc1ccccc1 | -6 | -2 | 3 | 25 | 0.8
SMILES | S1P2 agonist | GALR2 agonist | S1P2 antag | GALR2 antag | PLAP activator
COC(=O)/C(=C\C(=O)c1ccccc1)Nc1cccc(C(F)(F)F)c1 | -6 | -2 | 14 | 8 | 0.8
COc1cc2c(cc1NS(=O)(=O)N1CCCCC1)oc1ccccc12 | -10 | -2 | 13 | 2 | 1.5
Cc1nc(SCC(=O)Nc2ccc3c(c2)OCCO3)c2oc3ccccc3c2n1 | 19* | 0 | -30 | -12 | 1.2
CCOC(=O)c1ccc(N2C(=O)c3n[nH]c(C)c3C2c2ccccn2)cc1 (configuration not stated) | -3 | 0 | 9 | 4 | 2.5*
O=C(c1ccccc1)c1cn[nH]c1-c1ccccc1O | -5 | -1 | 11 | 7 | 2.2*
Cc1ccccc1-n1c(SCc2cc(=O)n3ccccc3n2)nc2[nH]ncc2c1=O | 24* | 0 | -45 | 2 | 1.8
CCn1c(/C=C/c2c(C)[nH]c3ccccc23)nc2ccccc2c1=O | x | 7.3* | x | 7 | x
N#C/C(=C\c1cn[nH]c1-c1ccc(Cl)cc1)C(=O)NC1CC1 | x | 0 | x | 0 | x
COc1cc2c(cc1OC)-c1cc(Nc3ccc4c(c3)OCCO4)nc(=O)n1CC2 | 20* | -2 | -51 | -12 | 1
CN1CC(=O)NC1=NC(=O)C12CC3CC(CC(C3)C1)C2 | -4 | -2 | 11 | 5 | 2.6*

From PubChem
